Measured values from PubChem BioAssay (NCATS).
Inconclusive results are not listed. Activity calls are given as the source filed them. Unless noted, calls come from the whole dose curve; as a rule, active = well fitted curve in the direction sought with a large enough effect; inconclusive = small, poorly fitted or top-dose-only effect, or another doubt; inactive = no such curve, though single readings can be large; an effect the other way counts as inactive or inconclusive.

Key:
[1] = Cell Viability - Hek293 (AID 427;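 active = compounds whose dose-response curve shows a full or clear partial loss of cell viability, called from curve shape rather than a numeric limit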;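 note: potency is the fitted concentration of half-maximal effect; cells exposed to compound for 40 hours at 37 °C before reading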); conditions: qHTS
Outline: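 qHTS, human embryonic kidney (adenovirus-transformed) cells; 40 hr cpd, 37 °C; CellTiter-Glo ATP luminescence. Norm: DMSO = 0, 100 uM tamoxifen = 100% inhibition. Hill-fit AC50.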

[2] = Cell Viability - HepG2 (AID 433; calls by dose curve;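 note: potency is the fitted concentration of half-maximal effect; cells exposed to compound for 40 hours; potency for ATP loss meaning cytotoxicity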); conditions: qHTS
Outline: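 HepG2 cells, 1500 per well, treated 40 hr at 37 °C in complete medium; viability from intracellular ATP by CellTiter-Glo luminescence. Normalized to DMSO and 100 uM tamoxifen; AC50 from Hill fit of qHTS concentration-response.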

[3] = Cell Viability - H-4-II-E (AID 543); conditions: H-4-II-E rat hepatoma viability; series mostly up to 92.2 µM;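 note: cells exposed to compound for 40 hours; nearly all actives have a fitted effect of over 35% in size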; note: potency is the fitted concentration of half-maximal effect
Outline: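 CellTiter-Glo luminescence (intracellular ATP) measured after 40 h compound exposure at 37 °C in H-4-II-E rat hepatoma cells seeded at 1500/well. Values are AC50s fitted with the standard Hill equation.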

[4] = Cell Viability - SH-SY5Y (AID 544); conditions: SH-SY5Y neuroblastoma cell viability; series mostly up to 92.2 µM;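 note: cells exposed to compound for 40 hours; nearly all actives have a fitted effect of over 55% in size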; note: potency is the fitted concentration of half-maximal effect
Outline: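 Cytotoxicity measured via ATP-dependent luciferase luminescence (CellTiter-Glo) following 40 h, 37 °C exposure of 1500 SH-SY5Y cells per well. Concentration-response data were fitted with the standard Hill equation to give AC50.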

[5] = Cellular Toxicity (caspase-3) SK-N-SH (AID 661); conditions: SK-N-SH caspase-3 activation, qHTS, DMSO as zero, staurosporine as full; series mostly up to 91.7 µM;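 note: cells exposed to compound for 16 hours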
Outline: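 Caspase 3/7 activation was read by luminogenic substrate cleavage after 16 hour treatment of SK-N-SH cells. Signal was scaled between DMSO and 10 uM staurosporine, and concentration-response data were fitted with the Hill equation for AC50.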

[6] = Cellular Toxicity (caspase-3) H-4-II-E (AID 663); conditions: H-4-II-E rat hepatoma; Potency: caspase-3 activation; series mostly up to 92.2 µM; note: potency is the fitted concentration of half-maximal effect;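 for caspase-3 activation: cells exposed to compound for 16 hr before readout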
Outline: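 Caspase 3/7 activation measured in H-4-II-E cells in complete culture medium after 16 hr treatment at 37 °C, using luciferase-coupled substrate readout; AC50 values come from Hill-equation fits of normalized concentration-response data.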

[7] = Cellular Toxicity (caspase-3) N2a (AID 665); conditions: N2a cells, luminescence, normalized: DMSO 0%, 10 µM staurosporine 100%; series mostly up to 92.2 µM;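 note: compound exposure lasted 16 h at 37 °C before readout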
Outline: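 Caspase-3/7 activation measured as luminescence from Caspase-Glo reagent (1 h, room temperature) after 16 h compound exposure of mouse N2a cells. AC50 values from Hill-equation concentration-response, scaled between DMSO and 10 uM staurosporine.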

[8] = Cellular Toxicity (caspase-3) NIH 3T3 (AID 666); conditions: NIH 3T3 caspase-3 activation, apoptosis/toxicity, 0% DMSO, 100% is 100 µM tamoxifen; series mostly up to 92.2 µM;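 note: caspase signal read after 16 h compound exposure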
Outline: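 Caspase-Glo 3/7 luminescence reported caspase activation in 1000 NIH 3T3 cells/well after 16 h compound exposure at 37 C. DMSO set basal and 100 uM tamoxifen set 100% stimulation; concentration-response modeled with the Hill equation for AC50.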

[9] = MultiTox-Fluor Cytotoxicity Assay - LYMP1-001 - Dead Cells (AID 946); conditions: LYMP1-001 lymphoblastoid cells, dead-cell protease fluorescence; series mostly up to 92.2 µM
Outline: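 Seed 2500 LYMP1-001 cells/well, incubate 5 hr at 37 C; add compound, 16 hr at 37 C; add MultiTox-Fluor reagent, 60 min RT; read dead-cell fluorescence Ex/Em=485/520. Normalize to DMSO and 15 uM tetraoctylammonium bromide.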

[10] = Cell Viability - LYMP1-002 - Assay at 16 hr (AID 948); conditions: LYMP1-002 lymphoblastoid cell viability; series mostly up to 92.2 µM; note: potency is the fitted concentration of half-maximal effect
Outline: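 LYMP1-002 human lymphoblastoid cells, 2500/well, were treated with compounds for 16 hr at 37 C in complete medium. Viability was read as intracellular ATP by CellTiter-Glo luminescence, and AC50 was derived from a Hill fit to concentration-response data.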

[11] = Cell Viability - LYMP1-003 - Assay at 40 hr (AID 964); conditions: LYMP1-003 lymphoblastoid viability; series mostly up to 92.2 µM; note: nearly all actives have a fitted effect of over 60% in size; note: potency is the fitted concentration of half-maximal effect
Outline: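 Viability is taken as cellular ATP, read by CellTiter-Glo luminescence after 40 h of compound exposure at 37 C. Cells: human lymphoblastoid line LYMP1-003 at 2500/well; AC50 values derived by Hill-equation fitting of concentration-response data.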

[12] = Cell Viability - LYMP2-011 (AID 969); conditions: LYMP2-011 lymphoblastoid cells viability; series mostly up to 92.2 µM; note: nearly all actives have a fitted effect of over 60% in size; note: potency is the fitted concentration of half-maximal effect
Outline: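 Cytotoxicity qHTS with ATP content as read-out: lymphoblastoid cells (2500/well) exposed to compound for 24 h at 37 C, then luciferase luminescence measured. Concentration-response data fitted with the standard Hill equation to give AC50.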

[13] = Cell Viability - LYMP2-013 (AID 970); conditions: LYMP2-013 lymphoblastoid cells viability; series mostly up to 92.2 µM; note: nearly all actives have a fitted effect of over 55% in size; note: potency is the fitted concentration of half-maximal effect
Outline: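 qHTS cytotoxicity: ATP-dependent luminescence (CellTiter-Glo, 30 min room temperature) read after 24 h compound exposure at 37 C of 2500 LYMP2-013 lymphoblastoid cells per well. Concentration-response fitted with Hill equation to give AC50.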

[14] = Cell Viability - LYMP2-017 (AID 972); conditions: LYMP2-017 lymphoblastoid cell viability; series mostly up to 92.2 µM; note: nearly all actives have a fitted effect of over 55% in size; note: potency is the fitted concentration of half-maximal effect
Outline: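 CellTiter-Glo luminescence (cellular ATP, 30 min RT) measured cytotoxicity after 24 hr compound treatment at 37 C. Cells were a human lymphoblastoid line, LYMP2-017, plated at 2500/well and incubated 5 hr first; concentration-response fitted with Hill equation for AC50.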

[15] = Cell Viability - LYMP2-007 (AID 979); conditions: LYMP2-007 lymphoblastoid cell viability; series mostly up to 92.2 µM;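 note: cells exposed to compound for 24 h before reading; nearly all actives have a fitted effect of over 60% in size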; note: potency is the fitted concentration of half-maximal effect
Outline: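 AC50 values come from Hill-equation fits of luminescent intracellular ATP (CellTiter-Glo, 30 min, room temperature) following 24 h compound exposure at 37 C. Cells: LYMP2-007 lymphoblastoid line, 2500 per well, in complete culture medium.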

[16] = Cell Viability - LYMP2-010 (AID 981); conditions: LYMP2-010 lymphoblastoid cell viability, qHTS; series mostly up to 92.2 µM; note: nearly all actives have a fitted effect of over 55% in size; note: potency is the fitted concentration of half-maximal effect
Outline: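 CellTiter-Glo ATP luminescence measured cytotoxicity after 24 h compound exposure at 37 C. LYMP2-010 cells were seeded at 2500/well, with tetraoctylammonium bromide as control; concentration-response curves gave AC50 values by the Hill equation.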

[17] = Cell Viability - LYMP2-012 (AID 982); conditions: LYMP2-012 lymphoblastoid cell viability qHTS; series mostly up to 92.2 µM; note: potency is the fitted concentration of half-maximal effect
[18] = Cell Viability - LYMP2-020 (AID 986); conditions: series mostly up to 92.2 µM; note: nearly all actives have a fitted effect of over 55% in size; note: potency is the fitted concentration of half-maximal effect
Outline: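 Cytotoxicity in qHTS format: luminescent ATP readout from CellTiter-Glo after 24 h compound exposure at 37 C in complete medium. LYMP2-020 lymphoblastoid cells were seeded at 2500/well; concentration-response data fitted to the Hill equation for AC50.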

[19] = Cell Viability - LYMP2-022 (AID 987); conditions: LYMP2-022 lymphoblastoid cell viability; series mostly up to 92.2 µM; note: nearly all actives have a fitted effect of over 55% in size; note: potency is the fitted concentration of half-maximal effect
Outline: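 Cytotoxicity read as decreased cellular ATP (CellTiter-Glo luminescence, 30 min room temperature) after 24 hours compound exposure of 2500 lymphoblastoid LYMP2-022 cells/well at 37 C. Concentration-response data fitted with standard Hill equation for AC50.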

[20] = Cell Viability - LYMP2-024 (AID 988); conditions: LYMP2-024 lymphoblastoid cell viability; series mostly up to 92.2 µM; note: nearly all actives have a fitted effect of over 60% in size; note: potency is the fitted concentration of half-maximal effect
Outline: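 Cytotoxicity was taken as a decrease in ATP (CellTiter-Glo luminescence) after 24 hr compound exposure at 37 C of LYMP2-024 lymphoblastoid cells, 2500 cells/well. Concentration-response data were fitted to the Hill equation to give AC50.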

Measured: Potency

c1ccc2scnc2c1
inactive: [1] > 92 µM | [2] > 92 µM | [3] | [4] | [5] | [6] | [7] | [8] | [9] | [10] | [11] | [12] | [13] | [14] | [15] | [16] | [17] | [18] | [19] | [20]

O=S(=O)(O)c1ccccc1
inactive: [1] > 92 µM | [2] > 92 µM | [3] | [4] | [5] | [6] | [7] | [8] | [9] | [10] | [11] | [12] | [13] | [14] | [15] | [16] | [17] | [18] | [19] | [20]

O=C1CCc2ccccc2O1
inactive: [1] > 92 µM | [2] > 92 µM | [3] | [4] | [5] | [6] | [7] | [8] | [9] | [10] | [11] | [12] | [13] | [14] | [15] | [16] | [17] | [18] | [19] | [20]

O[C@@H]([C@H](O)[C@@H](O)CBr)[C@@H](O)CBr
inactive: [1] > 92 µM | [2] > 92 µM | [3] | [4] | [5] | [6] | [7] | [8] | [9] | [10] | [11] | [12] | [13] | [14] | [15] | [16] | [17] | [18] | [19] | [20]

O=C(O)c1ccccc1C(c1ccc(O)cc1)c1ccc(O)cc1
inactive: [1] > 92 µM | [2] > 92 µM | [3] | [4] | [5] | [6] | [7] | [8] | [9] | [10] | [11] | [12] | [13] | [14] | [15] | [16] | [17] | [18] | [19] | [20]

COc1ccc2nc(N)sc2c1
inactive: [1] > 92 µM | [2] > 92 µM | [3] | [4] | [5] | [6] | [7] | [8] | [9] | [10] | [11] | [12] | [13] | [14] | [15] | [16] | [17] | [18] | [19] | [20]

C=Cc1ccccc1Cl
inactive: [1] > 92 µM | [2] > 92 µM | [3] | [4] | [5] | [6] | [7] | [8] | [9] | [10] | [11] | [12] | [13] | [14] | [15] | [16] | [17] | [18] | [19] | [20]

Cc1ccc([N+](=O)[O-])cc1N
inactive: [1] > 92 µM | [2] > 92 µM | [3] | [4] | [5] | [6] | [7] | [8] | [9] | [10] | [11] | [12] | [13] | [14] | [15] | [16] | [17] | [18] | [19] | [20]

NC1=NC(S)C2N=CN=C2N1 (centres undefined)
active: [1] 1.39 µM | [2] 1.89 µM | [3] 0.398 µM | [4] 12.6 µM | [6] 2.51 µM | [10] 12.6 µM | [11] 1.58 µM | [12] 20 µM | [13] 20 µM | [14] 12.6 µM | [15] 15.8 µM | [16] 12.6 µM | [17] 7.94 µM | [18] 10 µM | [19] 12.6 µM | [20] 12.6 µM
inactive: [5] | [7] | [8]

CCCCCCCCCCCCCCC1CO1 (centres undefined)
inactive: [1] > 92 µM | [2] > 92 µM | [3] | [4] | [5] | [6] | [7] | [8] | [9] | [10] | [11] | [12] | [13] | [14] | [15] | [16] | [17] | [18] | [19] | [20]

CCCCOCCO
inactive: [1] > 92 µM | [2] > 92 µM | [3] | [4] | [5] | [6] | [7] | [8] | [9] | [10] | [11] | [12] | [13] | [14] | [15] | [16] | [17] | [18] | [19] | [20]

CC1(C)CC(N=C=O)CC(C)(CN=C=O)C1 (centres undefined)
inactive: [1] > 92 µM | [2] > 92 µM | [3] | [4] | [5] | [6] | [7] | [8] | [9] | [10] | [11] | [12] | [13] | [14] | [15] | [16] | [17] | [18] | [19] | [20]

Nc1ccc(Cl)cc1Cl
inactive: [1] > 92 µM | [2] > 92 µM | [3] | [4] | [5] | [6] | [7] | [8] | [9] | [10] | [11] | [12] | [13] | [14] | [15] | [16] | [17] | [18] | [19] | [20]
